The record followed here is PubChem BioAssay.

Each structure is given as a SMILES string. Activity calls are given as the source filed them. Cut-off read from the data, not from the text of the source, unless noted: active = inhibition above about 30%; inactive = the rest.

The nature of assay [1]: Her2 expression decrease, cell viability multiplex – SKBR3 breast tumor cells, AlphaScreen, ATP viability, primary screen (AID 461;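 active = Her2 level under about 52% in both replicate screens, with viability over 70% of control, limit read from the data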;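 for Her2 level: lower value means less Her2 protein in the cells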;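 for viability: percent of carrier control wells set as 100% viability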). As to conditions: SKBR3 Her2 protein level, 18-24 h, measured here: SKBR3 viability, ATP luminescence, at 10 µM. In general terms: In Alpha technology, singlet oxygen from a donor bead excites a nearby acceptor bead.
Assay [2] has as its target Receptor tyrosine-protein kinase erbB-2 (Homo sapiens) (UniProt P04626). The assay is described as above. As to conditions: 18-24 h, at 10 µM, stronger effect = lower value.
Assay [3] can be described thus: reduced viability of SK-BR-3 breast cancer cells – cell-based, 24 h, human, pilot screen (AID 572;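 active = viability at or below 10% of carrier control in both of two separate runs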;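 note: compound exposure lasted between 18 and 24 h rather than exactly 24 h; 100% = carrier-treated control wells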). As to conditions: SK-BR-3 viability, CellTiter-Glo luminescence, at 10 µM, stronger effect = lower value. In general terms: ATP-based viability assays read luminescence as a measure of living cells.
Assay [4] can be described thus: HUVEC growth inhibition – cell-based, human, primary screen (AID 575;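 active = viability at or below 30% in both replicate assays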;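 note: 100% = median of untreated cell wells with 0.1% DMSO on each plate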). As to conditions: HUVEC proliferation, CellTiter-Glo luminescence, 72 h; at 10 µM; stronger effect = lower value.
Assay [5] can be described thus: MRP1 drug-resistance reversers in H69AR cells – cell-based, doxorubicin co-treatment, pilot screen (AID 601;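 active = viability loss from added drug above about 55%, and viability with drug at most 40%, in both replicates, limit read from the data, passing the limit was not always enough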). The note with it: CellTiter-Glo, 72 h, at 10 µM; for differential viability (reversal): stronger effect = higher value.
Assay [6] is described as follows: yeast transport mutant growth inhibition pilot in 384-well plates, post-Golgi transport modulator project (AID 636; in the data active = inhibition above about 31%). As to conditions: absorbance 615 nm, about 18 h, stronger effect = higher value.
A short description of assay [7]: growth suppression of yeast trafficking mutant, preliminary HTS, modulators of trafficking downstream of Golgi apparatus project, 1536-format plate, OD 615 nm (AID 637). As to conditions: yeast transport mutant growth, absorbance 615 nm, 18 h; stronger effect = higher value.
Where [8] appears, read: H69AR cells + 2 uM doxorubicin, measured here: viability with 2 uM doxorubicin, stronger effect = lower value.
Where [9] appears, read: H69AR cells, compound alone cytotoxicity.

Receptor tyrosine-protein kinase erbB-2 (Homo sapiens), sequence (P04626 whole entry, looked up): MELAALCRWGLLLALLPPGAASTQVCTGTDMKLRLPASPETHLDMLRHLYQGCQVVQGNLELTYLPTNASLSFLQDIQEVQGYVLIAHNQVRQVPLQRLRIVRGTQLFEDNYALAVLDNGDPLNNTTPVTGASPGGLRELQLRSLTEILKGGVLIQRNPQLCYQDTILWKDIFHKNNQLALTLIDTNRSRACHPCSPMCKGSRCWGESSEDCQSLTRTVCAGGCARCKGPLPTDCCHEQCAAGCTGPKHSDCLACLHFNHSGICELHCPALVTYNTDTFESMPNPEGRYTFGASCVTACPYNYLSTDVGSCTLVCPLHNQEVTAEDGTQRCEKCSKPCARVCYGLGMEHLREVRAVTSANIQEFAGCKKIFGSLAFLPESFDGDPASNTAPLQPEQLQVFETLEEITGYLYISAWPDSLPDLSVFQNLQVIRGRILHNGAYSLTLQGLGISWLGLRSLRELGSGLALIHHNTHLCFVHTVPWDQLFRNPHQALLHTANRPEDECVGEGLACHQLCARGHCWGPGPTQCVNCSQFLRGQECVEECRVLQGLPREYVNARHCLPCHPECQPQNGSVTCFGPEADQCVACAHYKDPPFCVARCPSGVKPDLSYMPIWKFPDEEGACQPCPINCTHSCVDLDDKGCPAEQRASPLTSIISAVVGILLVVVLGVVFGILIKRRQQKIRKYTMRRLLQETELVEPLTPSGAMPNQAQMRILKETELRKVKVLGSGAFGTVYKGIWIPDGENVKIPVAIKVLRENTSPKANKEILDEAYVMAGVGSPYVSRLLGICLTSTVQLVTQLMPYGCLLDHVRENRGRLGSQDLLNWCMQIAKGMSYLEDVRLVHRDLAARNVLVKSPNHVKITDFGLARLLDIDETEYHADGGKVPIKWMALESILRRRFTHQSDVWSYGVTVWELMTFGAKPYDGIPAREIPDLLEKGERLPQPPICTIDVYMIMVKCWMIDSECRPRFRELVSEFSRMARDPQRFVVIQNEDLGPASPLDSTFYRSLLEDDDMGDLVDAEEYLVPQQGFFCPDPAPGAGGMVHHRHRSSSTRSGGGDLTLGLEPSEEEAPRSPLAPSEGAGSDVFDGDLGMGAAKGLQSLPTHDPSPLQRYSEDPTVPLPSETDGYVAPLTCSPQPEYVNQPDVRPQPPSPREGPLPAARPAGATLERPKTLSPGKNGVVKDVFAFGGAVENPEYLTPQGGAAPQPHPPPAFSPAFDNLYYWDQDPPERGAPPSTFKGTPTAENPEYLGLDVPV

As a reminder, the viability is a read-out of living cells in per cent, often relative to untreated cells. The inhibition is the change of the read-out against control, counted positive when it falls. Turning to `COc1ccc(OCC(=O)N2CCN(C(=O)COc3ccc(Br)cc3)CC2)cc1`, the viability in assay [1] is 84.5%; in assay [3] it was 84.5% (inactive); in assay [4], 81.3% (inactive); in assay [5] (setting [8]) it was 40.4%; in assay [5] (setting [9]), 47.6%. Moreover, the Her2 level in assay [2] is 95.5% (inactive). Further, in assay [5] (H69AR cells + 2 uM doxorubicin), the differential viability (reversal) was 7.19% (inactive). The results for the inhibition in assay [6] and in assay [7] were -2.67% (inactive) and 3.71% (inactive), respectively.

As for `CCCCCSc1nc2c(cnn2-c2ccccc2)c(=O)[nH]1`, the viability in assay [1] was 99%; in assay [3] it was 99% (inactive); in assay [4] it was 45.2% (inactive); in assay [5] (setting [8]), 50.1%; in assay [5] (setting [9]), 46.3%. The Her2 level in assay [2] is 93.5% (inactive). Also, in assay [5] (H69AR cells + 2 uM doxorubicin), the differential viability (reversal) is -3.82% (inactive). In addition, the inhibition in assay [6] was -5.26% (inactive); in assay [7], -0.17% (inactive).

Consider `Cn1c(Cc2ccccc2)nnc1SCC(=O)c1ccc(Br)s1`, for which the viability in assay [1] was 97.5%; in assay [3] it was 97.5% (inactive); in assay [4], 81.4% (inactive); in assay [5] (setting [8]), 53.9%; in assay [5] (setting [9]), 49.4%. For the same compound, the Her2 level in assay [2] is 83.5% (inactive). In assay [5] (H69AR cells + 2 uM doxorubicin), the differential viability (reversal) was -4.43% (inactive). The inhibition in assay [6] is -2.08% (inactive); in assay [7], -5.4% (inactive).

For the compound `O=C(NCc1ccc2c(c1)OCO2)c1cccc2c1C(=O)N(C1CCCCC1)C2`, the viability in assay [1] is 102%; in assay [3], 102% (inactive); in assay [4], 87% (inactive); in assay [5] (setting [8]) it was 71.9%; in assay [5] (setting [9]), 59.2%. Also, the Her2 level in assay [2] is 72.5% (inactive). Also, in assay [5] (H69AR cells + 2 uM doxorubicin), the differential viability (reversal) is -12.7% (inactive). Further, the results for the inhibition in assay [6] and in assay [7] were -0.38% (inactive) and 2.83% (inactive), respectively.

Consider `CSc1nc(N)nc(SCCS(=O)(=O)c2ccc(Cl)cc2)c1C#N`, for which the viability was 90.5% in assay [1]; 90.5% (inactive) in assay [3]; 56.6% (inactive) in assay [4]; 34.2% in assay [5] (setting [8]); 26.9% in assay [5] (setting [9]). For the same compound, the Her2 level in assay [2] was 68% (inactive). Moreover, in assay [5] (H69AR cells + 2 uM doxorubicin), the differential viability (reversal) was -7.24% (inactive). Moreover, the inhibition was -3.47% (inactive) in assay [6] and -3.65% (inactive) in assay [7].

As to `Cc1cc(C)c2c(n1)nn1c(N3CCN(c4ccccc4C)CC3)cc(C)nc21`, the viability in assay [1] was 73.5%; in assay [3], 73.5% (inactive); in assay [4] it was 92.4% (inactive); in assay [5] (setting [8]) it was 73.6%; in assay [5] (setting [9]), 73.1%. The Her2 level in assay [2] was 95.5% (inactive). Also, in assay [5] (H69AR cells + 2 uM doxorubicin), the differential viability (reversal) was -0.53% (inactive). Moreover, the inhibition in assay [6] was 1.18% (inactive); in assay [7], 6.73% (inactive).

Consider `CCOC(=O)c1c(NC(=O)Cn2c(C)nc3ccccc32)sc2c1CCC2`, for which the viability in assay [1] is 107%; in assay [3] it was 107% (inactive); in assay [4] it was 63% (inactive); in assay [5] (setting [8]), 54.7%; in assay [5] (setting [9]), 57.8%. For the same compound, the Her2 level in assay [2] was 107% (inactive). Besides, the differential viability (reversal) in assay [5] (H69AR cells + 2 uM doxorubicin) was 3.14% (inactive). For the same compound, the results for the inhibition in assay [6] and in assay [7] were -4.53% (inactive) and -0.97% (inactive), respectively.

`COc1ccc(CC(=O)NCc2cccs2)cc1`: the viability in assay [1] is 90%; in assay [3], 90% (inactive); in assay [4] it was 60.6% (inactive); in assay [5] (setting [8]) it was 77.9%; in assay [5] (setting [9]), 60.5%. Besides, in assay [2], the Her2 level is 103% (inactive). Besides, the differential viability (reversal) in assay [5] (H69AR cells + 2 uM doxorubicin) was -17.3% (inactive). The results for the inhibition in assay [6] and in assay [7] were -4% (inactive) and -8.03% (inactive), respectively.

On to `COc1ccc(C(C)(C)C)cc1NC(=O)Nc1ccc2c(c1)OCO2`, for which the viability in assay [1] was 108%; in assay [3] it was 108% (inactive); in assay [4], 64.8% (inactive); in assay [5] (setting [8]) it was 57.2%; in assay [5] (setting [9]) it was 45.3%. Further, in assay [2], the Her2 level is 89.5% (inactive). For the same compound, the differential viability (reversal) in assay [5] (H69AR cells + 2 uM doxorubicin) is -12% (inactive). Further, the figures for the inhibition in assay [6] and in assay [7] were -1.18% (inactive) and 23.4% (inactive), respectively.

With `CCn1cc(C(=O)OCC(=O)OC2CC(C)CCC2C(C)C)c(=O)c2ccc(C)nc21` (stereo not drawn), the viability was 94.5% in assay [1]; 94.5% (inactive) in assay [3]; 35.3% (inactive) in assay [4]; 46.3% in assay [5] (setting [8]); 44.7% in assay [5] (setting [9]). Further, the Her2 level in assay [2] was 67.5% (inactive). In assay [5] (H69AR cells + 2 uM doxorubicin), the differential viability (reversal) was -1.67% (inactive). Besides, the inhibition in assay [6] is 78.4% (active); in assay [7] it was -1.45% (inactive).

For `C=C(C)COc1ccc(-c2nc(N)ncc2Oc2ccccc2OCC)c(O)c1`, the viability is 79% in assay [1]; 79% (inactive) in assay [3]; 85.5% (inactive) in assay [4]; 51.6% in assay [5] (setting [8]); 39.1% in assay [5] (setting [9]). Besides, in assay [2], the Her2 level was 84.5% (inactive). Also, in assay [5] (H69AR cells + 2 uM doxorubicin), the differential viability (reversal) was -12.4% (inactive). For the same compound, the inhibition in assay [6] is -0.66% (inactive); in assay [7] it was 24.4% (inactive).

As for `Cc1ccccc1OCC(O)CN` (stereo not drawn), the viability was 74% in assay [1]; 74% (inactive) in assay [3]; 15.3% (active) in assay [4]; 25% in assay [5] (setting [8]); 19.3% in assay [5] (setting [9]). In addition, the Her2 level in assay [2] was 90% (inactive). In addition, in assay [5] (H69AR cells + 2 uM doxorubicin), the differential viability (reversal) was -5.69% (inactive). Besides, the inhibition is 3.64% (inactive) in assay [6] and -6.03% (inactive) in assay [7].

For `COc1cccc(Cn2c(-c3nonc3N)nc3ccccc32)c1`, the viability is 93.5% in assay [1]; 93.5% (inactive) in assay [3]; 58.2% (inactive) in assay [4]; 62.7% in assay [5] (setting [8]); 16% in assay [5] (setting [9]). The Her2 level in assay [2] was 82% (inactive). Moreover, in assay [5] (H69AR cells + 2 uM doxorubicin), the differential viability (reversal) was -46.7% (inactive). For the same compound, the inhibition in assay [6] is -2.6% (inactive); in assay [7], -2.06% (inactive).

As for `CCOc1ccc2nc(NC(=O)C3CCCN(S(=O)(=O)c4c(C)noc4C)C3)sc2c1` (stereo not drawn), the viability in assay [1] is 124%; in assay [3], 124% (inactive); in assay [4] it was 49.7% (inactive); in assay [5] (setting [8]), 71.2%; in assay [5] (setting [9]), 47.9%. In assay [2], the Her2 level is 74% (inactive). Further, the differential viability (reversal) in assay [5] (H69AR cells + 2 uM doxorubicin) is -23.4% (inactive). In addition, the inhibition in assay [6] is 6.28% (inactive); in assay [7], 7.5% (inactive).

In the case of `CN1CC=C2C(C#N)=C(N)C(C#N)(C#N)[C@H](c3cccc(Cl)c3)C2C1` (stereo partly drawn), the viability in assay [1] was 94%; in assay [3], 94% (inactive); in assay [4], 83% (inactive); in assay [5] (setting [8]), 22.1%; in assay [5] (setting [9]) it was 54.7%. Moreover, the Her2 level in assay [2] was 73.5% (inactive). Also, the differential viability (reversal) in assay [5] (H69AR cells + 2 uM doxorubicin) was 32.6% (inactive). Further, the inhibition is -4.27% (inactive) in assay [6] and -1.9% (inactive) in assay [7].

For `Cc1ccc(Cn2c(C)nc3c(c2=O)c2nc4ccccc4nc2n3Cc2ccco2)cc1`, the viability in assay [1] is 118%; in assay [3] it was 118% (inactive); in assay [4] it was 54.9% (inactive); in assay [5] (setting [8]) it was 50.5%; in assay [5] (setting [9]), 49%. The Her2 level in assay [2] is 71.5% (inactive). For the same compound, the differential viability (reversal) in assay [5] (H69AR cells + 2 uM doxorubicin) is -1.46% (inactive). Also, the inhibition was 1.32% (inactive) in assay [6] and 1.8% (inactive) in assay [7].

On to `O=C(c1cc(-c2ccco2)nn1-c1cccc(Cl)c1)N1CCCCC1`, for which the viability is 111% in assay [1]; 111% (inactive) in assay [3]; 95% (inactive) in assay [4]; 79.2% in assay [5] (setting [8]); 53.3% in assay [5] (setting [9]). In assay [2], the Her2 level is 84.5% (inactive). In addition, in assay [5] (H69AR cells + 2 uM doxorubicin), the differential viability (reversal) was -25.9% (inactive). Besides, the figures for the inhibition in assay [6] and in assay [7] were -2.24% (inactive) and -1.94% (inactive), respectively.
